Compound activity: PubChem, National Center for Advancing Translational Sciences (NCATS)
IL-1B inflam inh = inflammasome signaling inhibition, IL-1 beta readout. THP-1 LPS/ATP IL-1B secretion, AlphaLISA, 16 h; stronger effect = lower value. activity change, % at 57.5 µM. hit rate 4.7% among 360,000. AID 743279; in the data active = activity change below about -50%; inconclusive = mostly about -30% to -49%
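THP-1 cells pretreated 1 hr with compounds (up to 57.5 uM final), then stimulated with LPS (250 ng/mL final) plus ATP (1.25 mM final); secreted IL-1B measured by AlphaLISA after 16 hr, decreased signal indicating inhibition.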
RORgamma inh = blocks mouse ROR gamma transcriptional activity | P51450 | Drosophila S2 Gal4-RORgamma UAS-luciferase reporter, 20 h | Potency, µM (doses to about 53.6 µM), most hits filed as inhibitors | hit rate 5.4% among 310,000 | AID 2551; note: nearly all actives have a fitted effect of over 60% in size
Target sequence (P51450 whole entry, looked up, the tested form may be a part): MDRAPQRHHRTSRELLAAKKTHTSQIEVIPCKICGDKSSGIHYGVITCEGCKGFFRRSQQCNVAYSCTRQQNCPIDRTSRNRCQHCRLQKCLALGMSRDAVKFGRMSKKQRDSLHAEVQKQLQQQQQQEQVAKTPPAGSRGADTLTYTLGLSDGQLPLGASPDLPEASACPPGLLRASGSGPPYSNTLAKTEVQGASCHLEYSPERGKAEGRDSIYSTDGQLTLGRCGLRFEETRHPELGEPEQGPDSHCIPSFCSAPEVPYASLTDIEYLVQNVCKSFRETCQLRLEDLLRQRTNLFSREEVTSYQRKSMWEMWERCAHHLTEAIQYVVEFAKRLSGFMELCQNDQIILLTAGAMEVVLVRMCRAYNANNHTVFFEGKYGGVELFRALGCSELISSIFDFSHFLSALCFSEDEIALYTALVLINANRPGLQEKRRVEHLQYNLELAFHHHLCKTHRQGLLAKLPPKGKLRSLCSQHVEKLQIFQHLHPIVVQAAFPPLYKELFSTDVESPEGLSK
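A Gal4/UAS one-hybrid system in insect cells: metallothionein-promoter Gal4–ROR gamma fusion plus Photinus luciferase reporter. Copper sulfate 700 uM final, 20 hr ambient incubation, luminescent detection after 10 min with reagent.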
LDHA inh = blocks human lactate dehydrogenase A; purified LDHA, NADH/diaphorase-resazurin fluorescence; stronger effect = lower value; activity change, % (values are at about 110 or 230 µM); hit rate 0.15% among 480,000; AID 1347041; in the data active = activity change below about -30%; inconclusive = mostly about -25% to -30%
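Enzyme activity of human lactate dehydrogenase 5 (2 nM; 0.06 mM NADH, 0.2 mM pyruvate, 5 min, RT) is measured via a resazurin/diaphorase fluorescence readout of residual NADH.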
DT40 TDP1 no CPT = qHTS for Inhibitors of human tyrosyl-DNA phosphodiesterase 1 (TDP1): qHTS in cells in absence of CPT. DT40 Tdp1-/- hTDP1 cells, no CPT, ATP luminescence, 48 h. Potency, µM (titrated, usually from 46.2 µM), most hits filed as inhibitors. hit rate 15% among 420,000. AID 686978, 2013; note: nearly all actives have a fitted effect of over 55% in size
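No-CPT arm: Tdp1-/-;hTDP1 DT40 cells (400/well) plus compounds, incubated ≥48 hr at 37 °C. Readout CellTiter-Glo luminescence.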
DT40 TDP1 CPT = growth inhibition of DT40 Tdp1-/-;hTDP1 cells with camptothecin (screen for TDP1 inhibitors); chicken DT40 Tdp1-/-;hTDP1 cells + 20 nM CPT, ATP luminescence, 48 h; Potency, µM (series often up to 46.2 µM), hits mostly inhibitors; hit rate 12% among 420,000; AID 686979; note: nearly all actives have a fitted effect of over 55% in size
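Chicken DT40 Tdp1-/- cells stably complemented with human TDP1 were seeded at 400 cells/well in medium containing 20 nM camptothecin, exposed to pin-transferred compounds, and grown at 37 °C for at least 48 hr. Viability was read as ATP luminescence.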
Gal4-VP16 FLuc = counter-screen for ROR gamma inhibitors: Gal4-VP16 reporter; Potency, µM (doses to about 53.6 µM), actives largely listed as inhibitors; AID 2546; Drosophila S2 Gal4-VP16 UAS-luciferase, luminescence, 20 h; hit rate 3.5% among 310,000;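 note: Gal4-VP16 expression switched on by copper sulfate through the metallothionein promoter; nearly all actives have a fitted effect of over 50% in size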
Hits are given with their value; . = inactive; ? = inconclusive; / = no result given; [ ] = dose if it differs, or a comment. In the library only some 18% were active in any assay of this set; here they are far more common. Unless noted, calls come from the whole dose curve; as a rule, active = well fitted curve in the direction sought with a large enough effect; inconclusive = small, poorly fitted or top-dose-only effect, or another doubt; inactive = no such curve, though single readings can be large; an effect the other way counts as inactive or inconclusive.

SMILES | IL-1B inflam inh | RORgamma inh | LDHA inh | DT40 TDP1 no CPT | DT40 TDP1 CPT | Gal4-VP16 FLuc
O=c1[nH]c(Nc2ccccc2)cc2cc(Br)ccc12 | . | / | . | 18µM | ? | /
Cc1ccc(C(=O)Nc2ccc3c(c2)OCO3)o1 | . | . | . | 16µM | 15µM | .
Cc1ccc(C)c(SCC(=O)Nc2ccc(C)c(S(=O)(=O)N3CCOCC3)c2)c1 | . | / | . | 13µM | 23µM | /
CC(=O)c1ccc(NC(=O)C2=CC(c3ccc(C)cc3)=NS(=O)(=O)N2C)cc1 | / | / | . | 4.11µM | 8.2µM | /
O=C(Nc1ccccc1)c1ccc(S(=O)(=O)N2CCOCC2)cc1 | . | . | . | . | . | .
COc1ccc(CN(Cc2cc3cccc(C)c3n3nnnc23)C(=O)N2CCOCC2)cc1 | . | . | . | ? | 16.4µM | .
COc1cc([N+](=O)[O-])cc(/C=N/NC(=O)CSc2nnc(-c3ccccc3)n2C)c1O | . | . | . | . | . | .
CN(C)S(=O)(=O)n1cc(/C=C(\NC(=O)c2ccccc2)C(=O)NCCN2CCOCC2)c2ccccc21 | . | . | . | . | . | .
CCOC(=O)c1cc2c(C)cc(C)cc2[nH]1 | / | / | . | / | / | /
Cc1ccc(C(=O)N/C(=C\c2cccs2)C(=O)NCCc2c[nH]c3ccccc23)cc1 | -62.8 | . | . | ? | ? | .
CCCCCNC(=O)C(CCc1ccccc1)n1c(=O)c(-c2ccccc2)nc2ccccc21 (stereo unspecified) | . | / | . | 5.8µM | 5.8µM | /
Cc1cc2oc(C(=O)N3CCC(Cc4ccccc4)CC3)cc(=O)c2cc1C | / | / | . | / | / | /
N#C/C(=C(/O)c1ccccc1)c1nc2ccccc2[nH]1 | / | / | . | / | / | /
Cc1ccc(SCc2ccccc2C#N)cc1 | / | / | . | / | / | /
COc1cccc(CNC(C)c2ccccc2)c1 (stereo unspecified) | / | / | . | / | / | /
COc1ccc(CCN2CN(S(=O)(=O)c3ccccc3)c3nc4ccccc4nc32)cc1 | . | . | . | 18.4µM | ? | .
Cc1ccc2c(CN3c4ccc(S(N)(=O)=O)cc4CC3C)cc(=O)oc2c1C (stereo unspecified) | / | / | . | / | / | /
O=C(NCc1nc(-c2cccs2)no1)c1ccc2c(c1)OCO2 | / | / | . | / | / | /
COC(CNC(=O)c1ccc2nc(-c3cccs3)c(-c3cccs3)nc2c1)OC | -51 | .[10 µM] | . | 13µM | 18µM | .
Cc1ccccc1OCC(=O)NCc1ccc(CS(N)(=O)=O)cc1 | / | / | . | / | / | /
NC(=O)NNC(=S)NC1CCCCC1 | / | / | . | / | / | /
CCOc1ccc(-n2c(C)cc(/C=N/NC(=O)C(N)=O)c2C)cc1 | . | . | . | . | . | .
Cc1ccc(N/N=C/c2ccc(F)c(F)c2)cc1 | / | / | . | / | / | /
CCCOc1ccc(-c2nc(C#N)c(NCCCN(CC)CC)o2)cc1 | / | / | . | / | / | /
COc1ccc(OCC(=O)Nn2c(-c3ccc(C)cc3)nc3ccccc3c2=O)cc1 | . | . | . | ? | ? | 6.3µM
Cc1cc(S(=O)(=O)Nc2cccc3c2CCCC3)ccc1OCC(=O)O | / | / | . | / | / | /
O=C(CS(=O)(=O)c1ccc(F)cc1)Nc1nnc(-c2cccs2)o1 | . | / | . | . | . | /
O=C1c2ccccc2C(c2nnnn2-c2ccc3c(c2)OCCO3)N1CCc1c[nH]c2ccccc12 (stereo unspecified) | . | / | . | 15µM | 18µM | /
COCCNC(=O)CSC1=N/C(=C/c2ccc(Cl)c(Cl)c2)C(=O)N1c1ccccc1F | -99 | . | . | 21µM | 15µM | ?
O=C(NCC(c1ccc(F)cc1)N1CCOCC1)c1ccc(C(=O)c2ccccc2)cc1 (stereo unspecified) | . | . | . | 21µM | ? | .
